Test results reported in PubChem BioAssay (NCI).
Compounds without any hit were thinned out: in the full panel of roughly 79,000, 15% have a hit. Values without a mark were called inactive. Active and inactive are the calls of the source. Cut-off read from the data, not from the text of the source: active = growth inhibition above about 70%; inactive = the rest.

Assay: NCI Yeast Anticancer Drug Screen. Data for the cln2 rad14 strain (AID 165);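 note: 0% = growth equal to vehicle treated cultures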
Settings: S. cerevisiae cln2 rad14 strain, at 50.0 µM, active compounds read high
Procedure, shortened: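 Readout is yeast growth inhibition versus vehicle-treated controls, using a strain with cln2 and rad14 alterations exposed to compound.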
In the case of `O=C(O)C(Sc1ccccc1)c1ccccc1` (stereo not given), the growth inhibition is reported as -32.4%.
In the case of `NC(Cc1ccc(S(=O)(=O)O)cc1)C(=O)NC(Cc1ccc(S(=O)(=O)O)cc1)C(=O)NC(Cc1ccc(S(=O)(=O)O)cc1)C(=O)O` (stereo not given), the growth inhibition is reported as -9.5%.
Work on `COc1ccc(CCNC(=O)CCC2CCN(CCc3ccc(OC)c(OC)c3)CC2)cc1OC` yielded a growth inhibition of 22.4%.
`OC1(c2ccccc2)C(c2ccccc2)=C(c2ccccc2)C(c2ccc(CCCCCCCCc3ccc(C4=C(c5ccccc5)C(O)(c5ccccc5)C(c5ccccc5)=C4c4ccccc4)cc3)cc2)=C1c1ccccc1` (stereo not given) gave a growth inhibition of -28.1%.
In the case of `S=C(c1ccccc1)N1CCCCC1`, the growth inhibition is reported as -23.4%.
`N#CC1(Cl)CC2CC1C1N=NN(c3ccccc3)C21` (stereo not given) showed a growth inhibition of -58%.
With `Fc1ccc2nncc(SCc3ccc(Cl)c(Cl)c3)c2c1` the growth inhibition was -11.2%.
`CON(C)C(C#N)=C(C#N)C#N` showed a growth inhibition of 7.05%.
Molecule `CCC(/C(=N/NC(=O)C[N+](C)(C)C)c1ccccc1)C1OC(=O)c2ccccc21` (stereo not given) has a growth inhibition of 23.2%.
Molecule `N#Cc1ccc(NN=NCCOCCCl)cc1` has a growth inhibition of 34.9%.
In the case of `Nc1nc(N)nc(C2C=CCCC2)n1` (stereo not given), the growth inhibition is reported as -32.6%.
Work on `COC(=O)NS(=O)(=O)C1=Cc2cccc3cccc1c23` yielded a growth inhibition of 9.75%.
`CCCN1C(=O)c2cc(=O)n(Cc3ccccc3)c(O)c2C1C` (stereo not given) showed a growth inhibition of 8.4%.
With `O=C1CCC(=O)N2C(=O)CCC(=O)N12` the growth inhibition was -15.3%.
`COC(=O)CC/C=N/NC(N)=O` showed a growth inhibition of -17.8%.
With `BrC1=C(c2ccccc2)C2CCCCC2C1(Br)c1ccccc1` (stereo not given) the growth inhibition was 96.9% (active).
For `CC(C)CCC(=S)N1CCN(c2ccccc2)CC1`, the growth inhibition was -45.1%.
In the case of `CCCCNC(=O)Oc1c(Cl)cc(Cl)c(Cl)c1[N+](=O)[O-]`, the growth inhibition is reported as 4.4%.
`[N-]=[N+]=Nc1nc2c(N)ncnc2n1C1OC(CO)C(O)C1O` (stereo not given) gave a growth inhibition of -22.8%.
In the case of `Cc1ccccc1OCC1COCN(C(C)(C)CO)CO1` (stereo not given), the growth inhibition is reported as 7.9%.
For `O=C1c2ccccc2CC12Cc1cc3c(cc1C2=O)CCC3` (stereo not given), the growth inhibition was 25.5%.
With `Brc1ccccc1/C=N\N=C\c1ccccc1Br` the growth inhibition was -5.25%.
In the case of `O=C(CC1NCCS1)OCc1ccc(Br)cc1` (stereo not given), the growth inhibition is reported as 24.7%.
In the case of `CCCCCCCC(N)=O`, the growth inhibition is reported as 12.4%.
`CN(C)NC(=O)CC#N` gave a growth inhibition of -4.3%.
For `Cc1ccc2c(c1)C(C(C)C)CCC2(C)C` (stereo not given), the growth inhibition was 4.85%.
For `CC(=O)NC(C=O)C(O)C(O)C(O)C(=O)O` (stereo not given) (tested in a mixture with another compound), the growth inhibition was 1.8%.
Molecule `CCS(=O)(=O)C(S(C)(=O)=O)S(=O)(=O)C(C)C` (stereo not given) has a growth inhibition of -9.15%.
For `CN1CCC2(C1)C1CC3CC(C1)CC2C3` (stereo not given), the growth inhibition was -7.3%.
`Cn1c(CC(O)(C(F)(F)Cl)C(F)(F)Cl)cc(=O)n1-c1ccccc1` showed a growth inhibition of 6.25%.
`CC(=O)NC1c2ccccc2Oc2c(C)cccc21` (stereo not given) gave a growth inhibition of -15.9%.
With `C[C@@]1(NC(=O)Cc2ccccc2)C(=O)N2CCS[C@@]21c1ccccc1` the growth inhibition was -3.2%.
`CC(C)CCCC(C)C1CCC2C3C(=O)C=C4CC(OC(=O)CCC(C)C)CCC4(C)C3CCC12C` (stereo not given) gave a growth inhibition of 19.8%.
`CN(CC(=O)O)C(=N)N` showed a growth inhibition of -2.75%.
Molecule `OCCOc1ccc(Cl)cc1Cl` has a growth inhibition of -2.85%.
`COc1cc([N+](=O)[O-])cc(C(C)=O)c1O` showed a growth inhibition of 2.45%.
With `CCn1ncc2ccc(N(CO)CO)cc21` the growth inhibition was -20.2%.
With `Cn1c(=O)c2c(-c3ccccc3)onc2n(C)c1=O` the growth inhibition was 33.7%.
Molecule `Cn1c(=O)[nH]nc(Br)c1=O` has a growth inhibition of -4.75%.
`[N-]=[N+]=NC1CC(n2cc(Cc3ccccc3)c(N)nc2=O)OC1CO` (stereo not given) showed a growth inhibition of 2.95%.

Assay: NCI Yeast Anticancer Drug Screen. Data for the bub3 strain (AID 167)
Settings: S. cerevisiae bub3 mutant strain, at 50.0 µM, active compounds read high
Procedure, shortened: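 Screening used yeast with an engineered genetic alteration affecting cell cycle control. Compound-exposed cultures were compared with vehicle cultures, and reduced growth was taken as inhibition.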
For `O=C(O)C(Sc1ccccc1)c1ccccc1` (stereo not given), the growth inhibition was -21.9%.
`NC(Cc1ccc(S(=O)(=O)O)cc1)C(=O)NC(Cc1ccc(S(=O)(=O)O)cc1)C(=O)NC(Cc1ccc(S(=O)(=O)O)cc1)C(=O)O` (stereo not given) showed a growth inhibition of 9.3%.
In the case of `COc1ccc(CCNC(=O)CCC2CCN(CCc3ccc(OC)c(OC)c3)CC2)cc1OC`, the growth inhibition is reported as -1.5%.
In the case of `OC1(c2ccccc2)C(c2ccccc2)=C(c2ccccc2)C(c2ccc(CCCCCCCCc3ccc(C4=C(c5ccccc5)C(O)(c5ccccc5)C(c5ccccc5)=C4c4ccccc4)cc3)cc2)=C1c1ccccc1` (stereo not given), the growth inhibition is reported as -23.6%.
`S=C(c1ccccc1)N1CCCCC1` gave a growth inhibition of 16.3%.
In the case of `N#CC1(Cl)CC2CC1C1N=NN(c3ccccc3)C21` (stereo not given), the growth inhibition is reported as 25.6%.
`Fc1ccc2nncc(SCc3ccc(Cl)c(Cl)c3)c2c1` gave a growth inhibition of 18.4%.
`CON(C)C(C#N)=C(C#N)C#N` gave a growth inhibition of 8.1%.
With `CCC(/C(=N/NC(=O)C[N+](C)(C)C)c1ccccc1)C1OC(=O)c2ccccc21` (stereo not given) the growth inhibition was 19.4%.
`N#Cc1ccc(NN=NCCOCCCl)cc1` showed a growth inhibition of 27.1%.
Molecule `Nc1nc(N)nc(C2C=CCCC2)n1` (stereo not given) has a growth inhibition of -11.4%.
`COC(=O)NS(=O)(=O)C1=Cc2cccc3cccc1c23` gave a growth inhibition of 6.35%.
In the case of `CCCN1C(=O)c2cc(=O)n(Cc3ccccc3)c(O)c2C1C` (stereo not given), the growth inhibition is reported as -9.45%.
`O=C1CCC(=O)N2C(=O)CCC(=O)N12` showed a growth inhibition of 0.45%.
Work on `COC(=O)CC/C=N/NC(N)=O` yielded a growth inhibition of 2.35%.
With `BrC1=C(c2ccccc2)C2CCCCC2C1(Br)c1ccccc1` (stereo not given) the growth inhibition was 96.8% (active).
In the case of `CC(C)CCC(=S)N1CCN(c2ccccc2)CC1`, the growth inhibition is reported as 2.05%.
Molecule `CCCCNC(=O)Oc1c(Cl)cc(Cl)c(Cl)c1[N+](=O)[O-]` has a growth inhibition of -11.1%.
For `[N-]=[N+]=Nc1nc2c(N)ncnc2n1C1OC(CO)C(O)C1O` (stereo not given), the growth inhibition was -1.35%.
With `Cc1ccccc1OCC1COCN(C(C)(C)CO)CO1` (stereo not given) the growth inhibition was -13.9%.
For `O=C1c2ccccc2CC12Cc1cc3c(cc1C2=O)CCC3` (stereo not given), the growth inhibition was 44.4%.
With `Brc1ccccc1/C=N\N=C\c1ccccc1Br` the growth inhibition was -6.4%.
`O=C(CC1NCCS1)OCc1ccc(Br)cc1` (stereo not given) showed a growth inhibition of 16.9%.
`CCCCCCCC(N)=O` showed a growth inhibition of -11.6%.
`CN(C)NC(=O)CC#N` showed a growth inhibition of -6%.
Work on `Cc1ccc2c(c1)C(C(C)C)CCC2(C)C` (stereo not given) yielded a growth inhibition of -0.6%.
`CC(=O)NC(C=O)C(O)C(O)C(O)C(=O)O` (stereo not given) (tested in a mixture with another compound) showed a growth inhibition of -22.9%.
`CCS(=O)(=O)C(S(C)(=O)=O)S(=O)(=O)C(C)C` (stereo not given) showed a growth inhibition of 26.8%.
In the case of `CN1CCC2(C1)C1CC3CC(C1)CC2C3` (stereo not given), the growth inhibition is reported as 3.4%.
`Cn1c(CC(O)(C(F)(F)Cl)C(F)(F)Cl)cc(=O)n1-c1ccccc1` showed a growth inhibition of 7%.
With `CC(=O)NC1c2ccccc2Oc2c(C)cccc21` (stereo not given) the growth inhibition was 2.75%.
`C[C@@]1(NC(=O)Cc2ccccc2)C(=O)N2CCS[C@@]21c1ccccc1` gave a growth inhibition of 12.8%.
For `CC(C)CCCC(C)C1CCC2C3C(=O)C=C4CC(OC(=O)CCC(C)C)CCC4(C)C3CCC12C` (stereo not given), the growth inhibition was -0.55%.
`CN(CC(=O)O)C(=N)N` gave a growth inhibition of -24.6%.
In the case of `OCCOc1ccc(Cl)cc1Cl`, the growth inhibition is reported as -0.8%.
For `COc1cc([N+](=O)[O-])cc(C(C)=O)c1O`, the growth inhibition was 15.1%.
In the case of `CCn1ncc2ccc(N(CO)CO)cc21`, the growth inhibition is reported as -22.6%.
Work on `Cn1c(=O)c2c(-c3ccccc3)onc2n(C)c1=O` yielded a growth inhibition of 2.8%.
With `Cn1c(=O)[nH]nc(Br)c1=O` the growth inhibition was -4.6%.
`[N-]=[N+]=NC1CC(n2cc(Cc3ccccc3)c(N)nc2=O)OC1CO` (stereo not given) gave a growth inhibition of 2.9%.
